What is called inhibition is the change of the read-out against control, counted positive when it falls. The term viability denotes a read-out of living cells in per cent, often relative to untreated cells. As usually defined, the remaining activity is the signal under treatment as a percentage of the control signal.

Several values for one entry are separate records, joined by “and”; a condition that tells them apart may be missing. Equal entries are not always repeated. For some of these results: Results with a measured potency or affinity are listed apart. Activity calls are given as the source filed them. Unless noted, how the calls were made is not given here.

A short description of assay [1]: antimalarial activity against Dd2 strain (AID 2302;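 active means growth inhibition above 50% at the single 2 µM test dose, taken to imply half-maximal potency below 2 µM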;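 further: 0% = DMSO untreated growth and 100% = chloroquine plus artemisinin killed control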). Particulars: P. falciparum Dd2 in RBCs, LDH growth readout, 72 h; at 2 µM; stronger effect = higher value.
Assay [2] addresses L-lactate dehydrogenase (Plasmodium falciparum (isolate CDC / Honduras)) (UniProt Q27743). Description: PfLDH activity inhibition – cell lysate, 3D7 strain, counter-screen for P. falciparum growth inhibition project (AID 2304).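 Further: 0% = vehicle and 100% = reference inhibitor.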 Particulars: P. falciparum 3D7 crude extract, LDH APAD/NBT absorbance; at 2 µM; stronger effect = higher value.
Assay [3] can be described thus: inhibition of 3D7 malaria parasite growth – strain 3D7 (AID 2306).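 Further: 0% = DMSO wells and 100% = chloroquine plus artemisinin control wells.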 Particulars: P. falciparum 3D7 erythrocytic growth, LDH absorbance, 72 h; at 2 µM; stronger effect = higher value.
Assay [4] deals with Calcium-dependent protein kinase 1 (Plasmodium falciparum (isolate 3D7)) (UniProt P62344). The experiment in a line: PfCDPK1 kinase inhibitors, biochemical, TCAMS library (AID 1159585; cut-off not given, nearly all actives have IC50 up to about 0.98 µM;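 further: inhibitors leave more ATP so luminescence rises with inhibition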). Particulars: recombinant PfCDPK1, Kinase-Glo ATP depletion luminescence.
Chain of Calcium-dependent protein kinase 1 (Plasmodium falciparum (isolate 3D7)) (P62344 whole entry, looked up): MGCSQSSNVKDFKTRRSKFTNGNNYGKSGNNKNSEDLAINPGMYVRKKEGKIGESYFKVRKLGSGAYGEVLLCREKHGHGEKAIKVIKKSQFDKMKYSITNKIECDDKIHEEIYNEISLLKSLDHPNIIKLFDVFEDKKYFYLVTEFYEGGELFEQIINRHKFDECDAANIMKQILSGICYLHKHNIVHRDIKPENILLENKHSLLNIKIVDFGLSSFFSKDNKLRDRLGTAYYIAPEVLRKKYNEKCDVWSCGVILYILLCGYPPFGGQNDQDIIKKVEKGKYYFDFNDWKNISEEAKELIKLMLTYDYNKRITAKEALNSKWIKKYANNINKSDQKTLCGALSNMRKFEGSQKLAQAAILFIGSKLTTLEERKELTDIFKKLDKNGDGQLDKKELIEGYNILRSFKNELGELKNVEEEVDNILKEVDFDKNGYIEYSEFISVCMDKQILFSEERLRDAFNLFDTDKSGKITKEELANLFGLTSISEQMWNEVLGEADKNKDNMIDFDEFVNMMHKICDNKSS
In assay [5] the target is Plasmodium falciparum protein kinase 6 (PK6, PF3D7_1337100) (UniProt Q8IDW1). The experiment in a line: PfPK6 kinase inhibitors, biochemical, TCAMS library (AID 1159586). Particulars: recombinant PfPK6, Kinase-Glo ATP depletion luminescence. On the technique in general: In Kinase-Glo more light means more ATP remaining.
Chain of Plasmodium falciparum protein kinase 6 (PK6, PF3D7_1337100) (Q8IDW1 1-305): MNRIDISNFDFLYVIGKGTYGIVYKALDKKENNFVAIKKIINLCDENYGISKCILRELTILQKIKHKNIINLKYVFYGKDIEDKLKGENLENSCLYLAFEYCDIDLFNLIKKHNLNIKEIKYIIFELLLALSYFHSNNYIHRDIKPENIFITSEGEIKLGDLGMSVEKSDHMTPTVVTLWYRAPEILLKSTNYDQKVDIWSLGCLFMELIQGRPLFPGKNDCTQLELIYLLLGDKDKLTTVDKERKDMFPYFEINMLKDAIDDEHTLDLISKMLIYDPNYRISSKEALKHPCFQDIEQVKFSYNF
The target in assay [6] is Protein kinase 7 (PK7), Plasmodium falciparum 3D7 (PF3D7_0213400) (UniProt Q7YTF7). Description: inhibition of Plasmodium PK7 catalytic activity – biochemical, TCAMS antimalarial set, Kinase-Glo luminescence (AID 1159587). Particulars: recombinant PfPK7, Kinase-Glo ATP depletion luminescence.
Chain of Protein kinase 7 (PK7), Plasmodium falciparum 3D7 (PF3D7_0213400) (Q7YTF7 1-343): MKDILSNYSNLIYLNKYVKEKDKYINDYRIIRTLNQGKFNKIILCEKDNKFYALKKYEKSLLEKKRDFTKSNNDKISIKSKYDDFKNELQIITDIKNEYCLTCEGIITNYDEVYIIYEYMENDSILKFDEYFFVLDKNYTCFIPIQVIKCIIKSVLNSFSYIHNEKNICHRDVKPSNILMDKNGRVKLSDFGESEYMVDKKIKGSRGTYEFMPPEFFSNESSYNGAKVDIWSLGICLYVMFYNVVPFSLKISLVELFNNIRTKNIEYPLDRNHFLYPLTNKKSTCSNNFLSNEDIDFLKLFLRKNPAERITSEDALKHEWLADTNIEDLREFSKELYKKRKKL
Assay [7] has as its target Calcium-dependent protein kinase 4 (Plasmodium falciparum (isolate 3D7)) (UniProt Q8IBS5). The experiment in a line: PfCDPK4 kinase inhibitors, biochemical, TCAMS library (AID 1159588; cut-off not given, nearly all actives have IC50 up to about 0.91 µM). Particulars: recombinant PfCDPK4, Kinase-Glo ATP depletion luminescence.
Assay [8] is described as follows: P. berghei load reduction in hepatocytes – cell-based, HepG2, luciferase luminescence, HepG2 viability, primary screen (AID 624349; in the data active means parasite load remaining mostly below about 12%, no sharp cut-off; inactive means mostly above about 10%;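 further: 100% = mean of DMSO negative control wells on the same plate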). Particulars: P. berghei liver stage in HepG2, luciferase luminescence, concentration not given here; parasite load remaining: stronger effect = lower value; viability: measured here: HepG2 viability without parasites.
Assay [9] in a line: signal quenchers or enhancers, Cy5 substrate/SSB – biochemical, NIH Clinical Collection, E. coli SSB, artefact control for HCV NS3 helicase inhibitor project (AID 743268). Particulars: Cy5-oligo bound E. coli SSB, fluorescence interference.
The subject of assay [10] is Hepatitis C virus NS3 helicase. Description: blockers of NS3h binding to DNA – biochemical, fluorescence polarization, NIH Clinical Collection, primary screen (AID 743270). Particulars: NS3 helicase binding to Cy5-dT15 DNA, stronger effect = higher value, concentration not given here. A general note: Fluorescence polarisation rises when a labelled molecule tumbles more slowly, as on binding a larger partner.

Assay [11] addresses Single-stranded DNA-binding protein (Escherichia coli (strain K12)) (UniProt P0AGE0). Description: SSB-ssDNA binding inhibitors – biochemical, fluorescence polarization, NIH Clinical Collection, counter-screen for HCV NS3 helicase inhibitor project (AID 743271; in the data active means inhibition above about 28%). Particulars: E. coli SSB-DNA binding, stronger effect = higher value, concentration not given here.
Assay [12] in a line: compounds distorting NS3 helicase fluorescence signal – biochemical, NIH Clinical Collection, artefact control for HCV NS3 helicase inhibitor project (AID 743272).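 Further: HCV NS3 helicase with a Cy5 labelled single stranded DNA probe.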 Particulars: fluorescence interference counterscreen, HCV NS3 helicase assay; stronger effect = lower value. In general terms: A counterscreen serves to expose hits that act by an unwanted route or on another target.
Assay [13] relates to Neuropilin-2 / VEGF-C interaction (human). The experiment in a line: small molecules blocking Neuropilin-2/VEGF-C interaction – biochemical, microplate binding format, z-score (AID 743281). Particulars: microplate NRP2/VEGF-C binding assay; stronger effect = lower value.
The nature of assay [14]: modulation of C. elegans fzo-1 (AID 1259413).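 Further: fzo-1 mutant C. elegans worms in liquid wells.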 Particulars: C. elegans fzo-1 modulator screen, mean read-out; stronger effect = higher value.
In assay [15] the test system is Aerobactin synthetase IucA (Klebsiella pneumoniae). The experiment in a line: inhibition of K. pneumoniae IucA enzyme – biochemical, Tocris library, absorbance (AID 1345561).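 Further: 100% = enzyme without compound and 0% = no enzyme.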 Particulars: purified IucA enzyme assay, absorbance (OD) read-out; stronger effect = lower value;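 tested at 8 µM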.
Assay [16] in a line: viability loss with induced miR-34 in A549 – imaging, A549 dox-inducible miR-34, nuclei and caspase counts, primary screen (AID 1347080;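 active means compounds whose cell count with miR-34 switched on is under 0.7 times the count with it off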). Particulars: A549 miR-34 inducible, Hoechst nuclei count, 48 h.
Assay [17] is described as follows: galactose survival enhancers in mitochondrial complex I cybrids – cell-based, galactose medium, ATP luminescence, primary screen (AID 1645843;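 active means z-score of at least 1.8 in each of two replicates, scored against plate mean and spread of sample wells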;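 further: positive z means more ATP and so rescue of galactose-driven cybrid death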). Particulars: complex I mutant cybrid cells, 72 h, stronger effect = higher value.
A further assay deals with F380Y. Description: BK channel mutant inhibitors and activators – cell-based, U2OS BacMam, thallium flux, beta subunits, selectivity assay, profiling panel (AID 1259406;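 active means thallium flux through the channel raised or lowered by more than 3 SD from vehicle-only wells, actives on both sides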;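 further: initial slope of Thallos dye fluorescence rise after thallium is added; log ratio against the mean of 0.3% DMSO vehicle wells on the same plate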). Particulars: U2OS BacMam BK variants, at 30 µM.
The test system of a further assay is F380Y/beta1. The assay is described as above. Particulars: U2OS BacMam BK variants, at 30 µM.
A further assay relates to F380Y/beta2Delta. The description is as above. Particulars: U2OS BacMam BK variants, at 30 µM.
A further assay relates to F380Y/beta4. The description is as above. Particulars: U2OS BacMam BK variants, at 30 µM.
Assay [18] addresses Calcium-activated potassium channel subunit alpha-1 (Homo sapiens) + Leucine-rich repeat-containing protein 26 (Homo sapiens) (UniProt Q12791+Q2I0M4). The assay is described as above. Particulars: U2OS BacMam BK variants, F380Y/Slo1WT/gamma1, at 30 µM.
The test system of a further assay is R275C. The assay is described as above. Particulars: U2OS BacMam BK variants, at 30 µM.
The test system of a further assay is R275C/beta1. The assay is described as above. Particulars: U2OS BacMam BK variants, at 30 µM.
A further assay concerns R275C/beta2Delta. The assay is described as above. Particulars: U2OS BacMam BK variants, at 30 µM.
The next assay relates to R275C/beta4. Described as above. Particulars: U2OS BacMam BK variants, at 30 µM.
Another assay concerns R275C/Slo1WT/beta2. Described as above. Particulars: U2OS BacMam BK variants, at 30 µM.
A short description of assay [19]: human hepatoma cell viability loss – ATP luminescence, cytotoxicity control for P. falciparum antimalarial project, primary screen (AID 2303;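 active means inhibition above 50%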;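 further: 0% = DMSO wells and 100% = digitonin-killed cells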). Particulars: HepG2 viability, 24-48 h, at 10 µM, stronger effect = higher value.

Chain of Calcium-dependent protein kinase 4 (Plasmodium falciparum (isolate 3D7)) (Q8IBS5 whole entry, looked up): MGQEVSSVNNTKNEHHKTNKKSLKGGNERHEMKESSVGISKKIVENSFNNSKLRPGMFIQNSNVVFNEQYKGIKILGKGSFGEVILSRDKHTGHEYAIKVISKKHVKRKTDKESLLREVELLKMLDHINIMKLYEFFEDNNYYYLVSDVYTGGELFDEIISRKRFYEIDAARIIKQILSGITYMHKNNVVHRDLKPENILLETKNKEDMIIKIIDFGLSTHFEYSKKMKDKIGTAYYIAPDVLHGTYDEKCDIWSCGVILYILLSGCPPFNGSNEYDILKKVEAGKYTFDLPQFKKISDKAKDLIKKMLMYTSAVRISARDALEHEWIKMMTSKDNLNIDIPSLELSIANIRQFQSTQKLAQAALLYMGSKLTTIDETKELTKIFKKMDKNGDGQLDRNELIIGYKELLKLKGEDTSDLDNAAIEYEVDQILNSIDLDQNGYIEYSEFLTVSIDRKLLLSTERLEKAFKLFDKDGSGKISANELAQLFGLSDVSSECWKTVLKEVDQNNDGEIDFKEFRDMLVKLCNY
Chain of Calcium-activated potassium channel subunit alpha-1 (Homo sapiens) + Leucine-rich repeat-containing protein 26 (Homo sapiens) (Q2I0M4 whole entry, looked up, one chain of several): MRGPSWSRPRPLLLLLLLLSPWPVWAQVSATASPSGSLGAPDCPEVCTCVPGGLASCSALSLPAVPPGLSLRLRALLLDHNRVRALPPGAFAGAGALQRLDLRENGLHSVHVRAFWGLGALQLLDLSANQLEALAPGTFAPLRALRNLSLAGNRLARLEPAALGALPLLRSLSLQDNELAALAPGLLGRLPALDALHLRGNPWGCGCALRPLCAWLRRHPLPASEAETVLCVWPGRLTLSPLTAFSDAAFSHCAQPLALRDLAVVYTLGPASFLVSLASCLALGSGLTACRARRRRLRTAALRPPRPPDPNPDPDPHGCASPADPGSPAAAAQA
Chain of L-lactate dehydrogenase (Plasmodium falciparum (isolate CDC / Honduras)) (Q27743 whole entry, looked up): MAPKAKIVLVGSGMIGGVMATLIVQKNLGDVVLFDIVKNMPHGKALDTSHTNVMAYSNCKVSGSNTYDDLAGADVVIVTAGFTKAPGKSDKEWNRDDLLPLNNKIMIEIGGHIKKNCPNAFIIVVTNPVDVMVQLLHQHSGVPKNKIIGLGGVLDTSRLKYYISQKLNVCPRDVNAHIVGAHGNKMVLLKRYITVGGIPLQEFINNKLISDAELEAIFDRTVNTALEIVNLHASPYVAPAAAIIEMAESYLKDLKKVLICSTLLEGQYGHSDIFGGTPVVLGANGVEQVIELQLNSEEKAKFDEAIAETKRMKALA

As to `NC(N)=NC(=O)Nc1ccc([N+](=O)[O-])c(Cl)c1`, the figures for the growth inhibition in assay [1] and in [3] were 12% (inactive) and 90% (active), respectively. The inhibition in assay [2] is -10% (inactive). For the same compound, the outcome in assay [4], in [5], in [6] and in [7] was inactive.

`NCCc1ccccn1`: in [8], the parasite load remaining was 52.1% (inactive). In [8], this compound gave a viability of 95.2%. The fluorescence ratio in assay [9] and in [12] was 1 (inactive) throughout. In addition, the inhibition is -1.19% (inactive) in assay [10] and -1.64% (inactive) in assay [11]. The z-score in [13] was 1.2 (inactive); in [17], 0.8 (inactive) and -0.145 (inactive). Moreover, in assay [14], the mean signal was 245 (inactive). Moreover, the remaining activity in [15] was 108% (inactive). The fold change in assay [16] (stronger effect = lower value) is 1.03 (inactive); in [16] (stronger effect = lower value, cell number ratio, induced over uninduced), 1.05 (inactive); in [16] (measured here: relative caspase fold change +Dox/-Dox), 1.57 and 1.54. Moreover, the cell count in [16] (measured here: total cells with miR-34 induction, stronger effect = lower value) was 10400 and 8860; in [16] (measured here: total cells without miR-34 induction), 10100 and 8480. Further, the log fold change Tl+ flux with F380Y is -0.0264 (inactive); in the assay on F380Y/beta1, 0.0119 (inactive); in the assay with F380Y/beta2Delta, -0.0265 (inactive); in the assay with F380Y/beta4, -0.0155 (inactive); in assay [18], 0.0303 (inactive); in the assay with R275C, -0.0283 (inactive). The log fold change Tl+ flux in the assay with R275C/beta1 is -0.0664 (inactive); with R275C/beta2Delta, -0.0248 (inactive); with R275C/beta4, -0.0421 (inactive); with R275C/Slo1WT/beta2 it was -0.0103 (inactive).

As for `CCC1=C[C@@H]2CN(C1)Cc1c([nH]c3ccccc13)[C@@](C(=O)OC)(c1cc3c(cc1OC)N(C)[C@H]1[C@@](O)(C(=O)OC)[C@H](O)[C@]4(CC)C=CCN5CC[C@]31[C@@H]54)C2`, the growth inhibition in assay [1] is 99% (active); in assay [3] it was 98% (active). For the same compound, the inhibition in assay [2] is -1% (inactive). The outcome in assay [4], in assay [5], in [6] and in assay [7] was inactive.

For the compound `c1ccc(C(OCCC2CCN(Cc3cccnc3)CC2)c2ccccc2)cc1`, the growth inhibition was 98% (active) in [1] and 99% (active) in assay [3]. The inhibition in assay [19] was 12% (inactive); in assay [2], 5% (inactive). The outcome in assay [4], in assay [5], in assay [6] and in assay [7] was inactive.

`Cc1ccc(S(=O)(=O)N2CN3CCN(C3)C2)cc1`: the log fold change Tl+ flux is -0.028 (inactive) in the assay with F380Y; -0.0265 (inactive) in the assay with F380Y/beta1; -0.0357 (inactive) in the assay with F380Y/beta2Delta; 0.048 (inactive) in the assay on F380Y/beta4; 0.0134 (inactive) in [18]; 0.0146 (inactive) with R275C. The log fold change Tl+ flux in the assay on R275C/beta1 is -0.00993 (inactive); with R275C/beta2Delta, -0.021 (inactive); with R275C/beta4 it was -0.0275 (inactive); in the assay with R275C/Slo1WT/beta2, 0.0283 (inactive).

With `COc1ccc(C(=O)c2ccc3[nH]cc(C4=CCN(C)CC4)c3c2)cc1`, the growth inhibition in assay [1] was 55% (active); in [3], 88% (active). The inhibition in assay [2] is 4% (inactive). In addition, the result in assay [4], in assay [5], in assay [6] and in assay [7] was inactive.

Regarding `CN1CC(c2ccc(Cl)c(Cl)c2)OC1=N` (configuration not stated), the values for the growth inhibition in assay [1] and in assay [3] were 3% (inactive) and 99% (active), respectively. In addition, in [2], the inhibition is 2% (inactive). Moreover, the outcome in assay [4], in [5], in [6] and in assay [7] was inactive.

Regarding `Cc1csc2sc(C=C(C#N)C#N)c(C)c12`, the log fold change Tl+ flux is 0.0324 (inactive) with F380Y; -0.023 (inactive) in the assay with F380Y/beta1; 0.0231 (inactive) in the assay on F380Y/beta2Delta; 0.00092 (inactive) with F380Y/beta4; 0.0126 (inactive) in assay [18]; 0.0225 (inactive) in the assay with R275C. Besides, the log fold change Tl+ flux in the assay with R275C/beta1 was 0.0369 (inactive); with R275C/beta2Delta it was 0.00343 (inactive); in the assay with R275C/beta4, 0.00359 (inactive); in the assay with R275C/Slo1WT/beta2, 0.0163 (inactive).

For `CCCCCCC(CC)c1cc(O)c2c(c1)OC(C)(C)c1ccncc1-2` (configuration not stated), the growth inhibition was 52% (active) in [1] and 94% (active) in [3]. The figures for the inhibition in assay [19] and in assay [2] were -1% (inactive) and -6% (inactive), respectively. The outcome in assay [4], in assay [5], in [6] and in assay [7] was inactive.

In the case of `O=[N+]([O-])c1ccc(Oc2c(Cl)cc(S(=O)(=O)N3CCC(CN4CCC(c5c[nH]c6ccccc56)CC4)CC3)cc2Cl)c(Cl)c1`, the results for the growth inhibition in assay [1] and in [3] were 83% (active) and 100% (active), respectively. For the same compound, the inhibition in [19] was 43% (inactive); in assay [2], -1% (inactive). In addition, the outcome in assay [4], in assay [5], in [6] and in assay [7] was inactive.

Values taken from PubChem BioAssay.
